A selection: hits, their analogues and other compounds. The true share with any hit is near 14%.
A350 autofl: qHTS Assay for Spectroscopic Profiling in A350 Spectral Region; Compound autofluorescence, 340/450 nm, Alexa 350 dye-equivalents; stronger effect = higher value; max dye-equivalent concentration, M; actives 11% (n = 59,000); in the data active means max dye-equivalent concentration above about 10 nM; inconclusive means mostly about 1.1 nM to 9.6 nM
AID923: qHTS Assay for Allosteric/Competitive Inhibitors of Caspase-1: Spectroscopic Profiling in AFC Spectral Region | compound fluorescence, AFC spectral region (405/520 nm) | actives 1.1% (n = 75,000) | AID 923, 2007 | Potency, µM (titrated, usually from 57.5 µM), for inactives: at the top dose fluorescence increase, usual class: activators; further: potency means the concentration at half of the fitted maximal effect; 0% is about no effect
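Baseline compound fluorescence (AFC region, 405 nm ex/520 nm em) taken from the intercept of kinetic reads with 50 nM caspase-1 and 5 uM Ac-WEHD-AFC; normalized to an on-plate AFC standard curve; compounds titrated up to 57 uM.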
CRE-bla Fsk: Cell signaling CRE-BLA (Fsk stim); actives 2.5% (n = 71,000); CHO CRE-bla reporter (cAMP response element driving beta-lactamase), forskolin EC10, beta-lactamase ratio; Potency, µM (doses to about 38.2 µM), without a hit: top-dose activity change, negative = inhibition, most hits filed as activators; active means well fitted activation curve with a large enough effect in the signal ratio, with a control signal flat, not every such curve was filed as active; inconclusive means small, poorly fitted or top-dose-only effect, or effect the other way, or a change in a side signal; the % refers to the signal ratio; further: potency means the concentration at half of the fitted maximal effect; % of control where 0% means no effect
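Beta-lactamase reporter under a cAMP responsive element in CHO cells; compounds tested in titration series against EC10 NKH 477, 3 h at 37 °C. Read-out: CCF4 FRET ratio 460nm/530nm (excitation 405nm) giving %Activity, fitted to AC50.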
HSD17B inhib: qHTS Assay for Inhibitors of HSD17B4, hydroxysteroid (17-beta) dehydrogenase 4; 3-hydroxyacyl-CoA dehydrogenase type-2 (Homo sapiens), Q99714; recombinant HSD17B10, NADH fluorescence kinetic; Potency, µM (series often up to 57.1 µM), for inactives: at the top dose activity change, negative = inhibition, actives largely listed as inhibitors; actives 7.6% (n = 75,000); AID 893, 2007;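 further: the protocol describes HADH2 (HSD17B10) and not the HSD17B4 of the title; potency means the concentration at half of the fitted maximal effect; on the % scale 0 is the no-effect control and ±100 the full control effect; nearly all actives have a fitted effect of over 70% in size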
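Enzyme plus compound, 15 min room temperature; substrate mix added (NAD+ 1 mM, beta-hydroxybutyryl-CoA 90 uM final); plates read kinetically for NADH fluorescence. HADH2 was His-tagged, E. coli-derived, 20 nM.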
HADH2 inh: qHTS Assay for Inhibitors of HADH2 (Hydroxyacyl-Coenzyme A Dehydrogenase, Type II) | 3-hydroxyacyl-CoA dehydrogenase type-2 (Homo sapiens), Q99714 | AID 886, 2007 | Potency, µM (titrated, usually from 57.1 µM), for the others: top-dose activity change, negative = inhibition, most hits filed as inhibitors | actives 3.4% (n = 73,000) | recombinant HADH2, NADH fluorescence, beta-hydroxybutyryl-CoA; further: potency means the concentration at half of the fitted maximal effect; on the % scale 0 is the no-effect control and ±100 the full control effect; nearly all actives have a fitted effect of over 60% in size
Target sequence (Q99714 whole entry, looked up, one chain of several): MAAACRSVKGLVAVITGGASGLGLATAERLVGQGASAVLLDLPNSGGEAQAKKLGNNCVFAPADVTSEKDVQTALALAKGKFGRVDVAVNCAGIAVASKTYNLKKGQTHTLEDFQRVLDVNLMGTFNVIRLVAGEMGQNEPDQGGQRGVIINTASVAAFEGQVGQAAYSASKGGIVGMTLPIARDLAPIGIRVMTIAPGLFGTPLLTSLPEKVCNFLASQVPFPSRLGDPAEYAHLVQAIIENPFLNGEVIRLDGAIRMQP
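His-tagged recombinant enzyme from E. coli, 20 nM, preincubated 15 min RT with compound; reaction started with 1 mM NAD+ and 90 uM beta-hydroxybutyryl-CoA in 100 mM Tris-HCl pH 9.0. NADH fluorescence (ex 360/em 450) read over 4 min; last-minus-first difference.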
4MU fluor: qHTS Assay for Spectroscopic Profiling in 4-MU Spectral Region. compound autofluorescence, 340/450 nm, 4-MU equivalents; stronger effect = higher value. max dye-equivalent concentration, M. actives 11% (n = 59,000); in the data active means max dye-equivalent concentration above about 10 nM; inconclusive means mostly about 1.1 nM to 9.6 nM
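Compounds in 100 mM Tris, pH 8.0, incubated 15 min at room temperature, then fluorescence read at 340 nm excitation/450 nm emission. Signal converted to 4-MU dye-equivalent concentration using an on-plate six-point 4-MU standard curve.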
* = called active by the depositor; [ ] = remark or other dose. Unless noted, the call rests on the fitted dose curve; in most records, active means well fitted curve in the direction sought with a large enough effect; inconclusive means small, poorly fitted or top-dose-only effect, or another doubt; inactive means no such curve, though single readings can be large; an effect the other way counts as inactive or inconclusive.

OC[C@@H]1O[C@@H](n2cnc3cncnc32)[C@@H](O)[C@H]1O was read as A350 autofl inactive, AID923 0%, CRE-bla Fsk inconclusive, HSD17B inhib 4%, HADH2 inh 0% and 4MU fluor inactive.
Screening COC(=O)c1ccc(C(NC(=O)OCc2ccccc2)/C(C)=C/[C@@H](C)C(=O)NCc2nc3ccccc3s2)cc1 (stereo partly drawn) returned AID923 1%, CRE-bla Fsk -5%, HSD17B inhib -7% and HADH2 inh 0%.
Screening CC(=O)OC[C@@H]1O[C@H](C/C=N\O[C@@H](C)c2cc(-c3c(C)cc(C)cc3C)no2)C=C[C@@H]1OC(C)=O returned AID923 2%[11.5 µM], HSD17B inhib 1%[11.4 µM] and HADH2 inh -15%[11.4 µM].
For CC(C)C(c1nnnn1C1CCCC1)N(C)C1CCCCC1 (stereo not drawn) the results were A350 autofl inactive, AID923 0%, CRE-bla Fsk 0%, HSD17B inhib 2%, HADH2 inh 9% and 4MU fluor inactive.
N[C@@H](Cc1cc(-c2ccc(Cl)cc2Cl)cc(CP(=O)(O)O)c1O)C(=O)O was read as AID923 -3%, CRE-bla Fsk inconclusive, HSD17B inhib 13µM* and HADH2 inh -16%.
For CCOc1ccc2[nH]c(=O)c(CN(Cc3ccc(F)cc3)C(=O)N3CCCC3)cc2c1 the results were A350 autofl 2e-07M*, AID923 3%, CRE-bla Fsk 7%, HSD17B inhib 32µM*, HADH2 inh -15% and 4MU fluor 1.6e-07M*.
Screening O=C(Nc1nn[nH]n1)c1nc(-c2ccccc2)cc(=O)[nH]1 returned A350 autofl inactive, AID923 -2%[11.5 µM], CRE-bla Fsk -2%[7.6 µM], HSD17B inhib inconclusive, HADH2 inh -3%[11.4 µM] and 4MU fluor inactive.
Screening O=c1[nH]c2c(cc1CNCCN1CCOCC1)c(-c1cccc(F)c1)nn2-c1ccccc1 returned A350 autofl 1e-08M*, AID923 1%, CRE-bla Fsk inconclusive, HSD17B inhib 25µM*, HADH2 inh inactive and 4MU fluor inconclusive.
Cc1cccc(CNc2ccnc(-c3ccc(N(C)C)cc3)n2)c1 was read as A350 autofl inconclusive, AID923 3%, CRE-bla Fsk inconclusive, HSD17B inhib 25µM*, HADH2 inh inconclusive and 4MU fluor inconclusive.
For C/C(=N/O)c1ccc2cc(Br)c3ccccc3c2c1 the results were A350 autofl inactive, AID923 4%[11.5 µM], CRE-bla Fsk 6%[7.6 µM], HSD17B inhib -1%[11.4 µM], HADH2 inh 24%[11.4 µM] and 4MU fluor inactive.
Screening COc1ccc(NC(=O)N(CCN2CCCC2)Cc2cc3cc(OC)c(OC)cc3[nH]c2=O)cc1 returned A350 autofl 3.8e-08M*, AID923 5%, CRE-bla Fsk -3%, HSD17B inhib inconclusive, HADH2 inh -3% and 4MU fluor 3.9e-08M*.
`CN(C)C(=O)c1ccc(-c2nccc(NCc3cccnc3)n2)cc1` gave A350 autofl 7.7e-08M*, AID923 -2%, CRE-bla Fsk inconclusive, HSD17B inhib -3%, HADH2 inh 0% and 4MU fluor 7e-08M*.
For C#CCCCO/N=C1/[C@H]2O[C@@H]2[C@@H](O)[C@H]2[C@H]1CCn1c(=O)n(C)c(=O)n12 the results were AID923 -1%[11.5 µM], HSD17B inhib 4%[11.4 µM] and HADH2 inh 2%[11.4 µM].
For COC(=O)[C@@]1(Cc2ccc(F)cc2)[C@H]2c3cc(C(=O)N(C)C)n(Cc4c(CO)[nH]cc(C)c4=O)c3C[C@H]2CN1C(=O)c1ccccc1 the results were AID923 0%, CRE-bla Fsk -22%, HSD17B inhib 4% and HADH2 inh 4%.
For CC(=O)NCCNc1nc(-c2cccc(C#N)c2)nc2ccccc12 the results were A350 autofl inconclusive, AID923 -1%, CRE-bla Fsk 13µM*, HSD17B inhib -10%, HADH2 inh 6% and 4MU fluor inactive.
For COc1ccc2c(C)cc(=O)oc2c1C the results were AID923 0%, CRE-bla Fsk inconclusive, HSD17B inhib 25µM* and HADH2 inh 25µM*.
Screening CCOc1cc(C2CC(=O)Nc3cc(C)c(C)cc32)ccc1O (stereo not drawn) returned A350 autofl inactive, AID923 -3%, CRE-bla Fsk 11%, HSD17B inhib 2%, HADH2 inh -18% and 4MU fluor inactive.
Screening CCOc1ccc(-c2noc(-c3ccncc3)n2)cc1OCC returned A350 autofl inconclusive, AID923 -1%, CRE-bla Fsk 20µM*, HSD17B inhib inconclusive, HADH2 inh 21% and 4MU fluor inactive.
For COC(=O)[C@@]1(Cc2ccc(F)cc2)[C@H]2c3cc(C(=O)N4CCCC4)n(Cc4cccc5ccccc45)c3C[C@H]2CN1C(=O)c1ccccc1 the results were AID923 -1%, CRE-bla Fsk -6%, HSD17B inhib 13% and HADH2 inh 0%.
`CCCCCSc1nc2c(c(=O)[nH]c(=O)n2C)n1CCc1ccccc1` gave AID923 -3%, CRE-bla Fsk 2.5µM*, HSD17B inhib -2% and HADH2 inh 1%.
For Cc1ccc(S(=O)(=O)Nc2ccccc2C(=O)O)c(C)c1 the results were AID923 -2%, HSD17B inhib inconclusive and HADH2 inh inconclusive.
`CCC1=C2CC[C@H]3C(=O)N(CC(=O)OC)C(=O)[C@H]3[C@H]2[C@@]2(C)C(=O)N(CC3CC3)C(=O)N2C1=O` gave AID923 1% and HSD17B inhib 3%.
Screening O=C(Nc1ccc(-c2nc3ccccc3o2)c(O)c1)c1cc(-n2cnnc2)ccc1Cl returned A350 autofl 1.4e-07M*, AID923 -2%, CRE-bla Fsk inconclusive, HSD17B inhib 20µM*, HADH2 inh 25µM* and 4MU fluor 1.3e-07M*.
O=S(=O)(c1ccccc1)N1CCC2(CCCN(Cc3nccs3)C2)CC1 was read as A350 autofl inactive, AID923 3%, CRE-bla Fsk -2%, HSD17B inhib -1%, HADH2 inh 4% and 4MU fluor inactive.
For COc1ccccc1C(=O)Nc1cccc(-c2cn3ccsc3n2)c1 the results were A350 autofl inconclusive, AID923 -2%, CRE-bla Fsk 3.2µM*, HSD17B inhib -12%, HADH2 inh -6% and 4MU fluor inactive.

Bioassay records deposited in PubChem by National Center for Advancing Translational Sciences (NCATS).
